Reference: PubChem BioAssay (NCATS)
“And” between values parts separate entries of the source, which are not always exact repeats. Identical values can stand only once. Results filed as inconclusive are left out. The source made the active and inactive calls. Calls come from the whole dose curve; as a rule, active = well fitted curve in the direction sought with a large enough effect; inconclusive = small, poorly fitted or top-dose-only effect, or another doubt; inactive = no such curve, though single readings can be large; an effect the other way counts as inactive or inconclusive.

Target: Voltage-gated inwardly rectifying potassium channel KCNH2 (Homo sapiens) (UniProt Q12809)
Experiment: qHTS Assay for Small Molecule Inhibitors of the Human hERG Channel Activity (AID 588834);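 note: lower thallium flux fluorescence means stronger hERG block; nearly all actives have a fitted effect of over 50% in size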; note: potency is the fitted concentration of half-maximal effect; for activity change, negative = inhibition: top concentration of the series differs between compounds; % is set by controls: 0 for no effect and ±100 for the full control effect
Settings: U2OS BacMam hERG, FluxOR thallium flux fluorescence; series mostly up to 46.1 µM; activity change, negative = inhibition: at the top concentration
In short: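 Thallium serves as surrogate for K+ influx through BacMam-delivered hERG in U2OS cells. Compounds are added for about 10 minutes after dye loading; stimulation buffer then starts flux, monitored kinetically on FDSS.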

Sequence of Voltage-gated inwardly rectifying potassium channel KCNH2 (Homo sapiens) (Q12809 whole entry, looked up): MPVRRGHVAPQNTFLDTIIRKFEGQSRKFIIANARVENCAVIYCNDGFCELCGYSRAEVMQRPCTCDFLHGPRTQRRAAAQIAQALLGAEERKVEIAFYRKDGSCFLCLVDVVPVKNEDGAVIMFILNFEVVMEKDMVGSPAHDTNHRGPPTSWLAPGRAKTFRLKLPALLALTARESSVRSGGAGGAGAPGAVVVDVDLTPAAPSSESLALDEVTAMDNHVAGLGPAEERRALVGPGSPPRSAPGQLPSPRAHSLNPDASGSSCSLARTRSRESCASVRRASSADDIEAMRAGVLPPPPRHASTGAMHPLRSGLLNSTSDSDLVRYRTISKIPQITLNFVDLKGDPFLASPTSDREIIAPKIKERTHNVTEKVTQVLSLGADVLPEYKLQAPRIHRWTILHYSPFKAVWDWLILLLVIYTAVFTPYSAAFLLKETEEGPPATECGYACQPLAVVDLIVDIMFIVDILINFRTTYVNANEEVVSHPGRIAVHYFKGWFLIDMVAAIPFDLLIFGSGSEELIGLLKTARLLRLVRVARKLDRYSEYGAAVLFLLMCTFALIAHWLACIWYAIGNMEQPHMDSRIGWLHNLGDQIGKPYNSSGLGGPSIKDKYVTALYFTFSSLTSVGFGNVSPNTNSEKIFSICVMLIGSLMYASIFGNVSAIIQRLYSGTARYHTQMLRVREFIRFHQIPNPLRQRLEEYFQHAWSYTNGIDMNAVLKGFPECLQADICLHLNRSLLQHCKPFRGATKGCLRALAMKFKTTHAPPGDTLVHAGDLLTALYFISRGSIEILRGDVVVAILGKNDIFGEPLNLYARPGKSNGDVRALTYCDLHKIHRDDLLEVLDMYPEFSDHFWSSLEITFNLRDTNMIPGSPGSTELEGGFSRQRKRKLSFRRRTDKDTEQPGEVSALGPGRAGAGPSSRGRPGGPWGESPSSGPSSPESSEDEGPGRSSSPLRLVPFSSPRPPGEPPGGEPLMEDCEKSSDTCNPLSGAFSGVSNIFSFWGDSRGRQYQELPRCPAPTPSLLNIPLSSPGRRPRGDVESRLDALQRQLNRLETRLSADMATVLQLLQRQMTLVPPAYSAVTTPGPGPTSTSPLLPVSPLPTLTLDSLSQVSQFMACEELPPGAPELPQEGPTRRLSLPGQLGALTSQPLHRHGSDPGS

SMILES	Potency	activity change, negative = inhibition
CCCCN(CCCC)CCC(O)c1cc2c(Cl)cc(Cl)cc2c2cc(C(F)(F)F)ccc12 (stereo not drawn)	0.398 µM (active)	
O=c1oc2cc(O)ccc2s1		-19.6% (inactive)
NCCCCNCCCN		13.7% (inactive)
NC(=NCc1ccccc1)NC(=O)c1nc(Cl)c(N)nc1N	5.62 µM (active)	
CC(C)c1ccc2c(c1)c(SC(C)(C)C)c(CC(C)(C)C(=O)O)n2Cc1ccc(Cl)cc1		3.48% (inactive)
CN(c1nccc(=O)[nH]1)C1CCN(c2nc3ccccc3n2Cc2ccc(F)cc2)CC1	1.78 µM (active)	
CC(C)c1ccc2oc3nc(N)c(C(=O)O)cc3c(=O)c2c1		-0.515% (inactive)
O=C1c2c(O)cc(O)cc2OC(c2ccc(O)c(O)c2)C1O (stereo not drawn)		3.9% (inactive)
C=C(c1ccc(C(=O)O)cc1)c1cc2c(cc1C)C(C)(C)CCC2(C)C		7.25% (inactive)
O=C(c1ccccc1)c1ccc2n1CCC2C(=O)O (stereo not drawn)	inactive	
CC1(C)CCC(C)(C)c2cc(NC(=O)c3ccc(C(=O)O)cc3)ccc21		-7.01% (inactive)
O=C1NC(=O)C(c2ccccc2[N+](=O)[O-])=C1Nc1ccc(O)c(Cl)c1		-4.13% (inactive)
Nc1ccn([C@@H]2O[C@H](CO)[C@@H](O)C2O)c(=O)n1 (stereo partly drawn)		6.2% (inactive)
CCCCc1ccc2nc(NC(=O)OC)[nH]c2c1		3.99% [at 20.6 µM] (inactive)
CCC[C@@H]1C[C@@H](C(=O)N[C@@H]([C@H]2O[C@H](SC)[C@H](O)[C@@H](O)[C@H]2O)[C@@H](C)O)N(C)C1		17.8% (inactive)
O=c1ccc2ccc(O)c(O)c2o1		0.627% (inactive)
CNC[C@@H](O)[C@@H](O)[C@H](O)[C@H](O)CO		2.26% (inactive)
OC(CN1CCN(c2cccc(Cl)c2)CC1)C(c1ccccc1)c1ccccc1 (stereo not drawn)	1.58 µM (active)	

SMILES	Potency	activity change, negative = inhibition
COC1=C(OC)C(=O)C(CCCCCCCCCCO)=C(C)C1=O		-15.3% (inactive)
Oc1ccc(-c2nc(-c3ccc(F)cc3)c(-c3ccncc3)[nH]2)cc1		-0.735% (inactive)
Oc1ccc(OCc2ccccc2)cc1		2.85% [at 20.6 µM] (inactive)
Nc1nc(OCc2ccccc2)c2[nH]cnc2n1		-10.8% (inactive)
O=C(O)c1cccnc1Nc1cccc(C(F)(F)F)c1	inactive	
O=C(O)CCNC(=O)c1ccc(N=Nc2ccc(O)c(C(=O)O)c2)cc1		12.2% (inactive)
CC(=O)O[C@H]1C(=O)[C@@]2(C)C([C@H](OC(=O)c3ccccc3)[C@]3(O)C[C@H](OC(=O)[C@H](O)[C@@H](NC(=O)c4ccccc4)c4ccccc4)C(C)=C1C3(C)C)[C@]1(OC(C)=O)CO[C@@H]1C[C@@H]2O (stereo partly drawn)		-9.25% (inactive)
CCC(C)(Oc1ccc(C2(c3ccc(OC(C)(CC)C(=O)O)cc3)CCCCC2)cc1)C(=O)O (stereo not drawn)		2.82% (inactive)
COCCCOc1ccnc(CS(=O)c2nc3ccccc3[nH]2)c1C (stereo not drawn)		-4.72% (inactive)
O=c1cc(N2CCOCC2)oc2c(-c3ccccc3)cccc12		-7.91% (inactive)
Cc1c(OCC(F)(F)F)ccnc1CS(=O)c1nc2ccccc2[nH]1 (stereo not drawn)	inactive	
CC(C)(S)[C@@H](N)C(=O)O		-13.1% (inactive)
Cc1cc(=O)c2c(O)c3c(O)cc(=O)c4c3c3c(cc(O)c1c23)C(C)(C)C=4O	3.98 µM (active)	
Cc1cc2cc3c(C)cc(=O)oc3c(C)c2o1		3.57% [at 20.6 µM] (inactive)
O=C1c2ccccc2-c2n[nH]c3cccc1c23		-6.35% (inactive)

Target: Luciferin 4-monooxygenase (Photinus pyralis) (UniProt P08659)
Experiment: Biochemical firefly luciferase enzyme assay for NPC (AID 624030); note: nearly all actives have a fitted effect of over 70% in size; note: potency is the fitted concentration of half-maximal effect;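 for activity change, negative = inhibition: purified P. pyralis luciferase at 10 nM with luciferin and ATP substrate; 0% = DMSO and -100% = full luciferase inhibition by PTC124 control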
Settings: purified P. pyralis luciferase, luminescence, 5 min; series mostly up to 58.6 µM; activity change, negative = inhibition: at the top concentration
In short: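 Direct inhibition of firefly luciferase enzyme (10 nM final, 50 mM Tris Acetate) assessed by luminescence within 5 minutes. Percent activity scaled between DMSO and PTC124 positive control, with concentration-effect curves classified by fit quality and response.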

SMILES	activity change, negative = inhibition	Potency
CCCCN(CCCC)CCC(O)c1cc2c(Cl)cc(Cl)cc2c2cc(C(F)(F)F)ccc12 (stereo not drawn)	8% [at 24.9 µM] (inactive)	
O=c1oc2cc(O)ccc2s1	-6.99% (inactive)	
CN(c1nccc(=O)[nH]1)C1CCN(c2nc3ccccc3n2Cc2ccc(F)cc2)CC1	-0.696% (inactive)	
CC(C)c1ccc2oc3nc(N)c(C(=O)O)cc3c(=O)c2c1		405 nM (active)
Nc1ccn([C@@H]2O[C@H](CO)[C@@H](O)C2O)c(=O)n1 (stereo partly drawn)	0.945% (inactive)	
CCC[C@@H]1C[C@@H](C(=O)N[C@@H]([C@H]2O[C@H](SC)[C@H](O)[C@@H](O)[C@H]2O)[C@@H](C)O)N(C)C1	0.111% (inactive)	
CNC[C@@H](O)[C@@H](O)[C@H](O)[C@H](O)CO	0.506% (inactive)	
COC1=C(OC)C(=O)C(CCCCCCCCCCO)=C(C)C1=O	-16.6% (inactive)	
NNc1nncc2ccccc12		77.5 nM (active)
Cc1c(OCC(F)(F)F)ccnc1CS(=O)c1nc2ccccc2[nH]1 (stereo not drawn)	-8.04% (inactive)	
O=C(NCC1CCCCN1)c1cc(OCC(F)(F)F)ccc1OCC(F)(F)F (stereo not drawn)	-1.26% (inactive)	
CC(C)(S)[C@@H](N)C(=O)O	4.15% (inactive)	
Cc1cc(=O)c2c(O)c3c(O)cc(=O)c4c3c3c(cc(O)c1c23)C(C)(C)C=4O	5.3% (inactive)	
Cc1cc2cc3c(C)cc(=O)oc3c(C)c2o1	-10.5% [at 24.9 µM] (inactive)	

Tested on: not listed separately
Experiment: S16 Schwann cell viability assay (CellTiter-Glo assay) (AID 624031);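 note: cellular ATP luminescence as a viability measure; plate controls were DMSO-treated cells for no effect and cell-free wells for full effect; nearly all actives have a fitted effect of over 70% in size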
Settings: S16 rat Schwann cells viability, 24 h; series mostly up to 57.5 µM; activity change, negative = cytotoxicity: at the top concentration
In short: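 Native S16 rat Schwann cells in DMEM/10% FBS without phenol red were incubated overnight, then exposed to compounds for 24 h at 37 °C/5% CO2. Viability was read as ATP luminescence (CellTiter-Glo), normalized to no-cell wells and DMSO (0%).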

SMILES	activity change, negative = cytotoxicity
CCCCN(CCCC)CCC(O)c1cc2c(Cl)cc(Cl)cc2c2cc(C(F)(F)F)ccc12 (stereo not drawn)	-11.4% [at 25.7 µM] (inactive)
O=c1oc2cc(O)ccc2s1	8.12% (inactive)
CC(C)c1ccc2oc3nc(N)c(C(=O)O)cc3c(=O)c2c1	1.97% (inactive)
C=C(c1ccc(C(=O)O)cc1)c1cc2c(cc1C)C(C)(C)CCC2(C)C	-10.6% (inactive)
CC1(C)CCC(C)(C)c2cc(NC(=O)c3ccc(C(=O)O)cc3)ccc21	-6.29% (inactive)
Nc1ccn([C@@H]2O[C@H](CO)[C@@H](O)C2O)c(=O)n1 (stereo partly drawn)	-4.04% (inactive)
CCCCc1ccc2nc(NC(=O)OC)[nH]c2c1	-26.9% [at 25.7 µM] (inactive)
CCC[C@@H]1C[C@@H](C(=O)N[C@@H]([C@H]2O[C@H](SC)[C@H](O)[C@@H](O)[C@H]2O)[C@@H](C)O)N(C)C1	4.87% (inactive)
CNC[C@@H](O)[C@@H](O)[C@H](O)[C@H](O)CO	2.37% (inactive)
NNc1nncc2ccccc12	-6.76% [at 25.7 µM] (inactive)
Oc1ccc(OCc2ccccc2)cc1	1.99% [at 25.7 µM] (inactive)
O=C(O)c1cccnc1Nc1cccc(C(F)(F)F)c1	0% (inactive)
O=C(O)CCNC(=O)c1ccc(N=Nc2ccc(O)c(C(=O)O)c2)cc1	2.29% (inactive)
CCC(C)(Oc1ccc(C2(c3ccc(OC(C)(CC)C(=O)O)cc3)CCCCC2)cc1)C(=O)O (stereo not drawn)	16.1% (inactive)
COCCCOc1ccnc(CS(=O)c2nc3ccccc3[nH]2)c1C (stereo not drawn)	-4.09% (inactive)
Cc1c(OCC(F)(F)F)ccnc1CS(=O)c1nc2ccccc2[nH]1 (stereo not drawn)	0.0581% (inactive)
CC(C)(S)[C@@H](N)C(=O)O	-4.05% (inactive)
Cc1cc2cc3c(C)cc(=O)oc3c(C)c2o1	-7.03% [at 25.7 µM] (inactive)
O=C1c2ccccc2-c2n[nH]c3cccc1c23	2.37% (inactive)
